According to PubChem BioAssay (NCI):
The panel holds about 79,000 compounds, 15% with a hit somewhere; the sample as a whole holds those more often. A number with no mark means an inactive call. The source made the active and inactive calls. Cut-off read from the data, not from the text of the source: active = growth inhibition above about 70%; inactive = the rest.

Assay: NCI Yeast Anticancer Drug Screen. Data for the sgs1 mgt1 strain (AID 161);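 note: 0% = growth of cultures given vehicle only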
Details: S. cerevisiae sgs1 mgt1 strain, at 50.0 µM, active compounds read high
How it was run: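 Test agents were incubated with a DNA-repair-mutant yeast strain. Growth was then read and compared against vehicle-treated controls.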

| SMILES | growth inhibition |
| --- | --- |
| Clc1cccc[n+]1CCc1ccccc1 | 5.3% |
| COC(=O)c1c(C)ccc(C)c1C(=O)c1c(C)cc(C)cc1C | 5% |
| O=C1c2ccccc2C(=O)N1CC1(C(=O)O)NCCS1(=O)=O (stereo not given) | -22.3% |
| CCN(CC)c1ccc2c(c1)Oc1cc(N(CC)CC)ccc1C2c1ccccc1C(=O)O | -1.5% |
| C[n+]1ccccc1C(O)C(O)c1cccc[n+]1C (stereo not given) | 8.85% |
| C(=NC12CC3CC(CC(C3)C1)C2)C1CCCCC1 | 0.05% |
| CCCCCCCc1cc(OC(=O)c2c(C)cc(OC)cc2O)cc(O)c1C(=O)O | 8.65% |
| Cc1cccc(C)c1NC(=O)Nc1cccc(O)c1 | 13.5% |
| CC(C)(C)OC(=O)NCC(O)CNC(=O)OC(C)(C)C | -45.8% |
| NC(=O)N/N=C/c1ccc(Cl)cc1Cl | -8.25% |
| CCN(CC)CCCNc1c2c(nc3ccc(Cl)cc13)CCCC2 | 0.6% |
| Cc1ccc(S(=O)(=O)CC(=O)NC(N)=O)cc1 | -5.2% |
| NC(N)=NC(=S)Nc1ccc(Cl)cc1 | 7.55% |
| O=NN(CCOS(=O)(=O)c1ccc(Br)cc1)C(=O)NC1CCCCC1 | 18.6% |
| CC1COC(c2cc3c(cc2Cl)OCO3)O1 (stereo not given) | -20.3% |
| Cc1cc(C)n(/N=C/c2ccccc2[N+](=O)[O-])c(=O)c1C#N | -2.75% |
| Cc1cc(C)c(-c2c(C)cc(C)c([N+](=O)[O-])c2C)c(C)c1N | 98.4% (active) |
| c1ccc2cc3c(cc2c1)[nH]c1ccccc13 | -0.85% |
| CN(C)C(=O)C1C2CCCC(CC2)C1C(=O)N(C)C (stereo not given) | 21.2% |
| N#CCN(CCc1ccccc1)CCc1ccccc1 | 13.2% |

| SMILES | growth inhibition |
| --- | --- |
| Cc1nc(-c2nc(C(=O)NCCC[S+](C)C)cs2)cs1 | -5.4% |
| O=c1[nH]c(Nc2cccc(CO)c2)nc2nc[nH]c12 | -25.8% |
| CCn1c2ccccc2c2c(-c3ccccc3)cc3c(c21)C(=O)N(c1ccccc1)C3=O | 3.45% |
| C=C(C#N)C1OCC2OC(C)(C)OC21 (stereo not given) | -0.35% |
| COc1ccc(OC)c(/C=C/C2=C(C)C(=O)CC(c3cc(OC)ccc3OC)C2C)c1 (stereo not given) | 28.3% |
| CC(=O)OC1[C@H](OC(C)=O)C2=C(C)[C@@H](OC(C)=O)C[C@@]2(C(C)(C)O)[C@@H](OC(C)=O)[C@H]2[C@@]1(C)[C@@H](OC(C)=O)CC(OC(C)=O)[C@]21CO1 (stereo not given in full) | -20.3% |
| O=C1c2ccccc2-c2nc(-c3cccs3)cc3c2c1nc1ccccc13 | 29.1% |
| Cc1ccccc1NC(=O)C(=O)CC(=O)c1sc(Nc2ccccc2[N+](=O)[O-])nc1C | -7.4% |
| CC(C)CCC[C@@H](C)[C@H]1CC[C@H]2[C@@H]3CC[C@H]4C[C@@H](CCC=C(c5cc(Cl)c(O)c(C(=O)O)c5)c5cc(Cl)c(O)c(C(=O)O)c5)CC[C@]4(C)[C@H]3CC[C@]12C | 11.4% |
| Cc1cc(Cl)c(Cl)cc1NC(=O)c1c(Br)c(Br)c(Br)c(Br)c1C(=O)O | 8% |
| COC(=O)CCSSCCC(=O)OC | -1.6% |
| CCc1cc2c(c3c1CCC3=O)CC1(Cc3ccc(C)cc3C1)C2 (stereo not given) | -32.5% |
| COC(=S)OC1CC(n2cnc3c(N)ncnc32)OC1CO[Si](C)(C)C(C)(C)C (stereo not given) | 2.55% |
| Clc1cccc2nsnc12 | -3.15% |
| COC(=O)CCC(N)C(=O)NC(Cc1ccccc1)C(=O)NC(C)C(=O)NC1C(O)OC(CO)C(O)C1O (stereo not given) | 4.75% |
| O=C(Nc1ccccc1-c1n[nH]c(=S)[nH]c1=O)C(F)(F)F | -10.3% |
| c1ccc(SC2CCSc3ccccc3C2Sc2ccccc2)cc1 (stereo not given) | 3.2% |
| CCOC(SCC)C(O)C(O)C(O)C(O)CO (stereo not given) | 20.4% |
| COc1ccc(/C(C)=N/NC(N)=S)cc1OC | 2.45% |
| NC1CC(=O)c2c(Cl)sc(Cl)c21 (stereo not given) | 60.5% |
